Bioassay records (PubChem)
Shown are actives, neighbours in structure and some others; about 3.3% of the full set was active somewhere.
GSIS activator: GLuc luminescence reporter in INS-1E cells, primary screen for activators of glucose-dependent secretion of insulin; hit rate 0.61% among 370,000; activation, % at 16.6 µM; INS-1E GLuc reporter insulin secretion, 2-3 h;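 active = lowest replicate activation of at least 40%, so every replicate reaches that level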
FGF22 binding: binders of human FGF22 protein, primary screen, FGF22 synaptogenesis inhibitor project, biophysical, thermal shift, single point | Fibroblast growth factor 22 (Homo sapiens), Q9HCT0 | hit rate 1.5% among 340,000 | recombinant FGF22 thermal shift, SYPRO orange fluorescence; percent of sucrose octasulfate shift, DMSO zero | activity (Tm shift, normalised), % at 9.99 µM;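 active = mean Tm shift, scaled 0 neutral to 100 positive control, at about 1.3% or above, every replicate too, limit read from the data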
Target sequence (Q9HCT0 whole entry, looked up): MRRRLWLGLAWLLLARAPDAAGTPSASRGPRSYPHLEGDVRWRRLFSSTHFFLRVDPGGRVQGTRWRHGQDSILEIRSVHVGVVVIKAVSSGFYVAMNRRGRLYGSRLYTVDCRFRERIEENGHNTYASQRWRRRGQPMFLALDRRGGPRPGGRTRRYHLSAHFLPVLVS
ERAP1 inh: human ERAP1 aminopeptidase inhibitors, primary screen, biochemical, single point, plate reader. hit rate 0.15% among 340,000. inhibition, % at 10.7 µM. Endoplasmic reticulum aminopeptidase 1 (Homo sapiens), Q9NZ08. recombinant ERAP1, Leu-AMC fluorescence, 60 min;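 active = mean replicate inhibition of at least 30%, or all replicates individually reaching that 30% level; inactive = mean below 30% and not every replicate reaching it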
SIRT5 inh: SIRT5 desuccinylase inhibitors, primary screen, biochemical, fluorescence imaging, single point, set 5 | Purified SirT5, succinyl-peptide AMC, trypsin-coupled fluorescence | inhibition, % at 15 µM | hit rate 1.1% among 330,000 | AID 652115, 2013; in the data active = inhibition above about 15%
CASP6 VEID inh: human caspase-6 inhibitors, primary screen, biochemical, VEID-R110 fluorescence, single point, set 2 | P55212 | purified caspase-6, Z-VEID-R110 cleavage fluorescence | inhibition, % at 12.5 µM | hit rate 0.53% among 350,000 | AID 686996, 2013;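 active = mean inhibition across replicates at least about 35%, with every replicate also reaching that limit, limit read from the data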
Target sequence (P55212 24-179 limits assumed): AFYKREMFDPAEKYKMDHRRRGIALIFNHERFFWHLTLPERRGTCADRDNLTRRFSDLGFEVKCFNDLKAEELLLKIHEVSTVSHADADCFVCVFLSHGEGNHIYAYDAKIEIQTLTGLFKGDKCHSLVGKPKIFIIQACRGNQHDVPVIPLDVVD
Target sequence (P55212 194-293 limits assumed): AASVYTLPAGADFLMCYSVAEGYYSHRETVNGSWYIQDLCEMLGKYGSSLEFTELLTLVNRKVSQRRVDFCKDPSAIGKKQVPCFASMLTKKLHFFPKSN
Hits are given with their value; i = inactive; nt = no result given; ! = a repeat was not active.

SMILES	GSIS activator	FGF22 binding	ERAP1 inh	SIRT5 inh	CASP6 VEID inh
C[C@@H]1CN([C@H](C)CO)C(=O)c2cc(NS(=O)(=O)c3ccc(Cl)cc3)ccc2O[C@H]1CN(C)Cc1ccc(Oc2ccccc2)cc1	i	i	i	i	i
CCOc1nc(NCCO)nc(Nc2cc(Cl)ccc2OC)n1	i	i	i	i	i
C[C@@H](NC(=O)C[C@H]1CC[C@@H]2[C@H](COC[C@H](O)CN2Cc2ccc(C(F)(F)F)cc2)O1)c1ccccc1	i	i	i	i	i
C[C@@H]1CN([C@@H](C)CO)C(=O)CCCn2nncc2CO[C@H]1CN(C)Cc1ccccc1	41!	i	i	i	i
CCOCCn1c(SCc2ccccc2)nc2c1c(=O)[nH]c(=O)n2C	nt	i	i	i	i
COc1ccc(NC(=O)CCCC(=O)O)cc1Cl	i	43	i	i	i
COc1ccc(C=C2CS(=O)(=O)CC(=Cc3ccc(OC)cc3)C2=O)cc1	i	44	i	nt	i
CN(C)CC(=O)N1[C@@H](CO)[C@H](c2ccccc2)C12CN(C(=O)C1CCCC1)C2	i	nt	nt	nt	nt
CCOC(=O)N1CCN(C(=O)CSc2ccc3nnc(-c4ccncc4)n3n2)CC1	i	i	i	i	i
Cc1ccc(S(=O)(=O)N(C)C[C@@H]2Oc3ccc(NC(=O)CCCCCC(=O)Nc4ccccc4N)cc3CC(=O)N([C@H](C)CO)C[C@H]2C)cc1	i	i	i	i	i
CC(=O)OCC1=C(C(=O)O)N2C(=O)[C@@H](NC(=O)Cc3cccs3)[C@H]2SC1	i	i	i	i	i
O=C(C[C@@H]1C[C@H]2c3cc(NC(=O)NC4CCCCC4)ccc3O[C@H]2[C@@H](CO)O1)NCc1ccncc1	i	i	i	i	i
C[C@@H]1CN([C@H](C)CO)C(=O)c2cc(-c3cccc(C#N)c3)cnc2O[C@H]1CN(C)C(=O)c1cnccn1	i	i	i	i	i
O=C(Nc1ccccc1)N1CCCCN2[C@H](C1)[C@@H](c1ccc(C#CC3CC3)cc1)[C@@H]2CO	i	i	i	i	i
COC(=O)CCC(=O)OC1(C)C(=O)C=C2C=C(C3CC3)N(CCCCO)C=C2C1=O (stereo unspecified)	i	i	i	i	37
C[C@@H]1CCCCO[C@@H](CN(C)CC2CC2)[C@H](C)CN([C@@H](C)CO)C(=O)c2cc(NC(=O)Nc3ccc(F)cc3)ccc2O1	i	i	i	i	i
CC1CN(C(=O)c2cc3cc([N+](=O)[O-])ccc3s2)CC(C)O1 (stereo unspecified)	i	44	i	i	i
O=C(CSc1nnc(-c2ccco2)n1-c1ccccc1Cl)Nc1cccc(C(=O)O)c1	i	i	i	i	55.4
N#Cc1c(N)n(C2OC(CO)C(O)C2O)c2ncnc(N)c12 (stereo unspecified)	nt	43	i	nt	i
O=C(C[C@H]1C=C[C@@H](NC(=O)C2CCC2)[C@H](CO)O1)NCC1CC1	i	i	i	i	i
CS(=O)(=O)Nc1ccc2c(c1)[C@H]1C[C@@H](CC(=O)N3CCc4ccccc4C3)O[C@@H](CO)[C@H]1O2	i	i	i	i	i
Cc1[nH][nH]c(=O)c1C(c1ccc(-c2ccc(F)cc2)o1)c1c(C)[nH][nH]c1=O	i	43.0	i	i	nt
O=C(COc1cccc2ccccc12)N/N=C/c1ccncc1	i	43	i	i	i
C[C@@H]1CN([C@H](C)CO)C(=O)c2c(c3ccccc3n2C)-c2ccccc2CO[C@@H]1CN(C)Cc1cccc2c1OCCCO2	i	i	i	20	i
Clc1ccc(-c2cc(COc3ccccc3)on2)cc1	i	43	i	i	i
SMILES	GSIS activator	FGF22 binding	ERAP1 inh	SIRT5 inh	CASP6 VEID inh
CCCCC(=O)Nc1nnc(SCC(=O)Nc2ccc(OC)cc2)s1	i	i	i	i	i
CNC(=O)C[C@@H]1C(=O)N(CCc2ccccc2)CC1(C)C	i	43	i	nt	i
COc1ccc(S(=O)(=O)Nc2ccc3c(c2)C(=O)N([C@@H](C)CO)C[C@@H](C)[C@H](CN(C)S(=O)(=O)c2ccc(Cl)cc2)OCCCC[C@@H](C)O3)cc1	i	i	i	16	i
O=C(NCCN1CCOCC1)c1ccc(CSc2nc3ccncc3n2Cc2ccc(F)cc2)cc1	i	44	i	i	i
COc1ccccc1CNS(=O)(=O)c1cc(CN2C(=O)c3cccnc3C2=O)ccc1OC	i	i	i	i	i
O=C(Nc1ccc(F)cc1)N[C@H]1CC[C@H](CCNC(=O)c2ccccc2F)O[C@H]1CO	i	nt	i	i	i
C[C@@H]1CN([C@H](C)CO)C(=O)c2c(c3ccccc3n2C)-c2ccccc2CO[C@H]1CN(C)Cc1cccc2c1OCCCO2	i	i	i	23	i
C=CCc1cccc(/C=N/NC(=O)CCC(=O)Nc2ccc(C)cc2)c1O	225	nt	nt	nt	nt
N#CN=CN1CC=C(c2ccc(Cl)cc2)CC1	67	i	i	nt	i
COc1ccc(CCNC(=O)COC(=O)Cn2cnc3ccccc32)cc1OC	56.9	i	i	i	i
COc1cccc(S(=O)(=O)N(C)C[C@@H]2Oc3cc(C#CCC(C)C)ccc3S(=O)(=O)N([C@H](C)CO)C[C@H]2C)c1	i	i	i	i	i
COc1cc([N+](=O)[O-])ccc1NC(=O)NCc1ccco1	i	44	i	i	i
COc1ccc2c(c1)CCc1c(C(=O)NCc3ccc(Cl)cc3)noc1-2	i	nt	nt	nt	nt
CC=Cc1ccc2n(c1=O)C[C@H]1[C@H](CO)[C@@H](C(=O)NCc3ccccc3)N(C)[C@@H]21 (mixture of isomers)	i	17	i	i	i
COc1ccc(CC(=O)OCC(=O)Nc2cccc(C(C)=O)c2)cc1OC	59.2	i	i	i	i
CCOCCCNc1nc2nc3ccc(C)cn3c(=O)c2cc1C(=O)NCC1CCCO1 (stereo unspecified)	i	i	57	i	i
Cc1ccccc1-c1cnc2c(c1)C(=O)N([C@@H](C)CO)C[C@H](C)[C@H](CN(C)Cc1ccncc1)O2	i	i	i	i	i
CC(=O)Nc1ccc(Nc2nc(-c3c(C)nc4ccccn34)cs2)cc1	49	i	nt	i	i
CC(=O)/C(=N/Nc1ccc(C)cc1)Sc1nnc(CCc2ccccc2)n1-c1ccccc1	i	i	i	i	i
COc1ccc(N2CCN(CC(=O)Nc3cccc(S(=O)(=O)N4CCOCC4)c3)CC2)cc1	i	i	i	15	i
Cc1ccc(S(=O)(=O)N2C[C@@H]3N[C@H](C2)C3c2ccc(/C=C/c3ccccc3)cc2)cc1 (stereo partly specified)	502!	nt	i	i	i
COC(=O)C[C@H]1C[C@H]2c3cc(NC(=O)Nc4ccccc4F)ccc3O[C@H]2[C@@H](CO)O1	i	i	i	i	i
CCCCOC(=O)Cn1c(=O)n(CC(=O)OCCCC)c2ccccc21	i	nt	nt	nt	nt
